# According to the supplement of paper PMC8699584:
# Counter-ions that a name gives are not always drawn. ± gives the standard deviation of the averaged measurements.
# Legend:
# Molm13 = test: cell viability relative to DMSO control (bortezomib = 0%); higher = less growth inhibition; conditions: 10 nM; 72 h
# Outline: (§1)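 Cell viability was assessed by CellTiter-Glo luminescence. Acute myeloid leukemia cells were seeded at 1000 cells per well in 50 µL on a 384-well library of 679 compounds at a single 10 nM dose for 72 h. Per-plate linear regression set DMSO-treated cells at 100% and positive-control-treated cells at 0%.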
# Mv4-11 = test: as above; conditions: 10 nM; 72 h
# Outline: as §1
SMILES,cell viability (Molm13),cell viability (Mv4-11)
CNC(=O)c1cc(Oc2ccc(NC(=O)Nc3ccc(Cl)c(C(F)(F)F)c3)cc2)ccn1,45 ± 3.3%,45.2 ± 5.3%
c1cc(-c2cnn3cc(-c4ccc(OCCN5CCCCC5)cc4)cnc23)ccn1,95.5 ± 6%,117 ± 10%
COc1cc(N2CCC(N)CC2)ccc1Nc1ncc(Cl)c(-c2c[nH]c3ccccc23)n1,86 ± 2.5%,93.3 ± 5.9%
COc1cc2ncnc(Nc3ccc(O)cc3)c2cc1OC [Janex 1],101 ± 12%,111 ± 5.3%
COc1cc2c(cc1OC)-c1[nH]nc(Nc3cccc(F)c3)c1C2,120 ± 23%,116 ± 26%
O=C1c2cccc(O)c2C(=O)c2c(O)cccc21 [Antrapurol],112 ± 7.6%,109 ± 3.2%
CN1CCN(c2ccc(Nc3cc(-c4cccc(-n5ccc6cc(C7CC7)cc(F)c6c5=O)c4CO)cn(C)c3=O)nc2)CC1,99.6 ± 8.6%,107 ± 8.8%
CCCC(CCC)C(=O)O [Valproic Acid (sodium salt)],100 ± 10%,104 ± 10%
CCCCNc1ncc(C(=O)NCc2ccc(-n3ccnc3)cc2)c(NC2CCC(O)CC2)n1 (stereo not drawn),103 ± 5.1%,115.2 ± 0.28%
O=C(NCc1ccccc1)c1csc(Nc2ccncn2)n1 [Thiazovivin],115 ± 7.6%,113 ± 3.7%
COc1cc2ncnc(Nc3ccc(Cl)cc3F)c2cc1OC,108 ± 8.2%,102 ± 6.2%
CCCCCCCCCCCCCC#CC(=O)[C@@H]1COC(C)(C)N1C(=O)OC(C)(C)C,108 ± 11%,132 ± 1.6%
Cc1ccc(Nc2nccc(N(C)c3ccc4c(C)n(C)nc4c3)n2)cc1S(N)(=O)=O [Pazopanib],101 ± 36%,104 ± 4.1%
CSc1cccc(Nc2ncc3cc(-c4c(Cl)cccc4Cl)c(=O)n(C)c3n2)c1,92.8 ± 10%,101 ± 7.8%
